From PubChem BioAssay (EPA / NIEHS)
Results filed as inconclusive are left out. Calls of active or inactive are those of the source. Rule for the calls: active = hit-call score of the fitted dose curve at least 0.9, where 1 is the maximum; inconclusive = response in the unintended direction; inactive = score below 0.9.

Target: human Retinoic Acid Receptor gamma (RARg), RARG (gene 5916) (UniProt P13631)
Experiment: ATG_RARg_TRANS: Attagene TRANS-FACTORIAL HepG2 Assay for human Retinoic Acid Receptor gamma (RARg) (AID 2283009)
Protocol: ATG_TRANS is a cell-based, multiplexed-readout assay that uses HepG2, a human liver cell line, with measurements taken at 24 hours after chemical dosing in a 24-well plate.ATG_RARg_TRANS is one of 30 assay component(s) measured or calculated from the ATG_TRANS assay. It is designed to make measurements of mRNA induction, a form of inducible reporter, as detected with fluorescence intensity signals by Reverse transcription polymerase chain reaction (RT-PCR) and Capillary electrophoresis technology.Data from the assay component ATG_RARg_TRANS was analyzed into 1 assay endpoint. This assay endpoint, ATG_RARg_TRANS, was analyzed in the positive analysis fitting direction relative to DMSO as the negative control and baseline of activity. Using a type of inducible reporter, measures of mRNA for gain-of-signal activity can be used to understand the reporter gene at the transcription factor-level as they relate to the gene RARG. Furthermore, this assay endpoint can be referred to as a primary readout, because this assay has produced multiple assay endpoints where this one serves a reporter gene function. To generalize the intended target to other relatable targets, this assay endpoint is annotated to the nuclear receptor intended target family, where the subfamily is non-steroidal.
Human liver HepG2 cells are transiently transfected with multiple reporter transcription units (MRTUs) in 6-well plates using FuGene 6 reagent (Roche; 3 ml FuGene/1 mg DNA). The MRTU constructs are regulated by a cis-regulating element (promoter). […] A major difference between the CIS and TRANS system is that in CIS activities of endogenous TFs are measured, whereas the TRANS assay evaluates changes in activities of exogenous, chimeric NR-Gal4 proteins. […] At the end of 24 hour incubation, total RNA was isolated using TriZol reagent (Invitrogen). The isolated RNA is then reverse-transcribed using oligo(dT) primer and Mo-MLV reverse transcriptase (Invitrogen) with DNAse I (Ambion) treatment for 30 min. The one-tenth of the produced cDNA was amplified by PCR using Taq DNA polymerase (Invitrogen) and two reporter sequence-specific primers. The PCR products were fluorescently labeled by primer extension with 6-arboxyfluorescein (6-FAM) 5'-labeled reporter sequence-specific primer (2 min at 95 C, 20 s at 68 C and 10 min at 72 C) and these products were digested with 5U of HpaI (New England Biolabs) for 2h at 37 C. […] The raw capillary electrophoresis data was processed using Attagraph software (Attagene).

Sequence of human Retinoic Acid Receptor gamma (RARg), RARG (gene 5916) (P13631 whole entry, looked up): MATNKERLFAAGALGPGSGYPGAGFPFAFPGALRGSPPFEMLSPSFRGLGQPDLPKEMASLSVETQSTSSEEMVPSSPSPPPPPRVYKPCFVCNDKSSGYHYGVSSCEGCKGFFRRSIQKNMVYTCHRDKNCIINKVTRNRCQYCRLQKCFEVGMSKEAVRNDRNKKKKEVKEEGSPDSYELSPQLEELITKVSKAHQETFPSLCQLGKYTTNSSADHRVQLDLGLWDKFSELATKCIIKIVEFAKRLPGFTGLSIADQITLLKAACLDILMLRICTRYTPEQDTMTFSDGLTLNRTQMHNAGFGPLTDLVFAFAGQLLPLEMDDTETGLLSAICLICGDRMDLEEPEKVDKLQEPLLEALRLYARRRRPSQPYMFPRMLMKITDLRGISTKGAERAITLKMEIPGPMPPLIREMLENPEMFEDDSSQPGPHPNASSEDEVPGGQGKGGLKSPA

| SMILES | outcome |
| --- | --- |
| Cc1ccc(N)c(N)c1 | inactive |
| Oc1ccc2ccc3cccc4ccc1c2c34 | inactive |
| O=C(Oc1ccc(Br)cc1)N1CCN2CCC1CC2 | inactive |
| O=P(OCCCl)(OCCCl)OCCCl | inactive |
| CC(O)CCO (stereo not given) | inactive |
| C1=Cc2cccc3cccc1c23 | inactive |
| CCCCCCCCCCCCCN1CC(C)OC(C)C1 (stereo not given) | inactive |
| [As]#[In] | inactive |
| Nc1ccc(N=Nc2ccccc2)cc1 | inactive |
| O=[N+]([O-])C(Br)(CO)CO | inactive |
| c1ccc2c(c1)-c1cccc3cccc-2c13 | inactive |
| N#CC(Br)(Br)C(N)=O | inactive |
| Nc1ccc(Oc2ccc(N)cc2)cc1 | inactive |
| CC(C)(OOC(C)(C)c1ccccc1)c1ccccc1 | inactive |
| CCOc1cccc(C2(N3CCN(c4ccccc4)CC3)CCC(C)CC2)c1 (stereo not given) | inactive |
| Cc1cc(N=Nc2ccccc2C)ccc1N | inactive |
| CC(C)(C)C(O)(CCc1ccc(Cl)cc1)Cn1cncn1 (stereo not given) | inactive |
| COC(=O)Nc1nc2ccccc2[nH]1 | inactive |
| OCCCl | inactive |
| CCOC(=O)[C@]1(c2ccccc2)Oc2ccccc2[C@@H]1N | inactive |
| O=C(O)C1C2CCC(O2)C1C(=O)O (stereo not given) | inactive |
| ClC1=C(Cl)C2(Cl)C3C(Cl)C=CC3C1(Cl)C2(Cl)Cl (stereo not given) | inactive |
| CS(=O)(=O)NC(=O)c1cc(Oc2ccc(C(F)(F)F)cc2Cl)ccc1[N+](=O)[O-] | inactive |
| Nc1cc(Cl)cc(C(=O)O)c1Cl | inactive |
| Cc1cccc(N)c1N | inactive |
| ClCCOCCCl | inactive |
| O=Cc1ccco1 | inactive |
| CCNS(=O)(=O)C(F)(F)C(F)(F)C(F)(F)C(F)(F)C(F)(F)C(F)(F)C(F)(F)C(F)(F)F | inactive |
| Nc1ccc(Cl)cc1N | inactive |
| Cc1ccc(N=C=O)cc1N=C=O | inactive |
